According to PubChem BioAssay (NCI):
About 79,000 compounds went through this panel and 15% of them were active in at least one assay; those are over-represented in the sample as a whole. Rule as the data show it: active = growth inhibition above about 70%; inactive = the rest.

What was measured:
[1] = NCI Yeast Anticancer Drug Screen. Data for the rad50 strain (AID 155);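 also: 0% = growth of vehicle-only cultures of the same strain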; details: S. cerevisiae rad50 strain growth inhibition; at 50.0 µM; active compounds read high
In short: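 Cells are treated with compound, grown, and their growth is then scored against vehicle-only cultures of the same repair-deficient yeast strain.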

[2] = NCI Yeast Anticancer Drug Screen. Data for the mec2-1 strain (AID 157); details: S. cerevisiae mec2-1 strain, at 50.0 µM, active compounds read high
In short: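 Compounds were applied to mec2-1 yeast cells. Their growth was then compared with that of vehicle-treated cultures to give growth inhibition.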

[3] = NCI Yeast Anticancer Drug Screen. Data for the sgs1 mgt1 strain (AID 161);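 also: 0% = growth of cultures given vehicle only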; details: S. cerevisiae sgs1 mgt1 strain, at 50.0 µM, active compounds read high
In short: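 This yeast growth screen uses a strain with defined DNA-repair lesions; compound-treated growth is compared with vehicle-treated growth.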

[4] = NCI Yeast Anticancer Drug Screen. Data for the cln2 rad14 strain (AID 165);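 also: 0% = growth equal to vehicle treated cultures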; details: S. cerevisiae cln2 rad14 strain, at 50.0 µM, active compounds read high
In short: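 Strain: cln2 rad14 yeast, altered in cell cycle control and DNA damage repair. Read-out: growth inhibition vs vehicle.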

[5] = NCI Yeast Anticancer Drug Screen. Data for the bub3 strain (AID 167); details: S. cerevisiae bub3 mutant strain, at 50.0 µM, active compounds read high
In short: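 Part of a panel of yeast mutants defective in DNA damage repair or cell cycle regulation. Each strain is grown with compound, and inhibition is calculated relative to solvent-treated cultures.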

[6] = NCI Yeast Anticancer Drug Screen. Data for the mlh1 rad18 strain (AID 175); details: S. cerevisiae mlh1 rad18 strain growth inhibition; at 50.0 µM; active compounds read high
In short: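 A repair-deficient yeast strain is exposed to test compound, and growth is scored relative to vehicle-treated controls.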

Measured: growth inhibition

C[S+](C)CCS(=O)(=O)[O-]
inactive: [1] 10.3% | [2] -6.45% | [3] -2.1% | [4] -30.4% | [5] 4.95% | [6] -13.2%

CCOC(=O)CC1(C)OCC(c2ccccc2)O1 (stereo not given)
inactive: [1] 8.8% | [2] -0.55% | [3] -3.6% | [4] -15% | [5] 9.35% | [6] -3.1%

CC(C(=O)O)c1ncnn1-c1ccccc1 (stereo not given)
inactive: [1] -3.35% | [2] 41% | [3] 6.45% | [4] 4.85% | [5] 10.6% | [6] 2.65%

O=C(Nc1ccccc1-c1ccccc1)c1ccccc1
inactive: [1] 1.15% | [2] -11.5% | [3] 20.1% | [4] 11.3% | [5] 45.4% | [6] 26.9%

[Cl][Pt+2][Cl].[NH-]C1CCCCC1C1CCCCC1[NH-] (stereo not given)
inactive: [1] 14.6% | [2] -12.4% | [3] -29.2% | [4] -41.2% | [5] -29.8% | [6] -27.4%

O=C(O)c1cc(=O)c2[nH]c3ccccc3c2s1
inactive: [1] -5.2% | [2] -17.9% | [3] -19.5% | [4] 9.55% | [5] -22.6% | [6] 7.95%

O=C(C[n+]1ccccc1)N/N=C(/CCC(=O)N(Cc1ccccc1)Cc1ccccc1)CC(=O)c1ccccc1
inactive: [1] -21.1% | [2] -21.8% | [3] -38% | [4] 0.85% | [5] -26.6% | [6] -21.8%

COc1ccc2cccc(C(=O)O)c2c1
inactive: [1] 1.3% | [2] -10.3% | [3] -6.5% | [4] 3.35% | [5] -15.6% | [6] -21.6%

O=C1C=C(Sc2ccccc2)c2nccc3c2c1nc1ccccc13
inactive: [1] 34.9% | [2] 7.6% | [3] 20.4% | [4] 6.55% | [5] 20.1% | [6] 30%

CCOC(=O)C1(C(=O)OCC)CC(CCC#N)(CCC#N)C(=O)C(CCC#N)(CCC#N)C1
inactive: [1] -2.15% | [2] -5.5% | [3] 1.55% | [4] -3.1% | [5] -11.4% | [6] -26.8%

CCOP(=O)(OCC)C1(O)CC(n2cc(C)c(=O)[nH]c2=O)OC1CO (stereo not given)
inactive: [1] 7.3% | [2] 59.1% | [3] -15.2% | [4] 27.1% | [5] -5.05% | [6] -37.7%

O=C(O)CSc1ncccc1[N+](=O)[O-]
inactive: [1] 8.85% | [2] -0.65% | [3] -6.05% | [4] 12.9% | [5] -32.6% | [6] 4.35%

O=C1c2ccccc2-c2cccc(I)c21
inactive: [1] 15.6% | [2] -8.7% | [3] -5.55% | [4] 6.95% | [5] 0.1% | [6] -7.4%

O=C(c1ccccc1)N(C(=O)c1ccccc1)c1cccc[n+]1[O-]
inactive: [1] 4.4% | [2] -2.25% | [3] -1.75% | [4] -12.2% | [5] -10.2% | [6] -4%

O=C1CCCC2=C1CC1=C(CCCC1=O)N2c1ccccc1
inactive: [1] -28.5% | [2] -20.9% | [3] 8.7% | [4] -0.75% | [5] 12.6% | [6] 12.6%

COc1ccc(NC(=S)NN=C(C)c2cccc(C(C)=NNC(=S)Nc3ccc(OC)cc3)n2)cc1
inactive: [1] -26.1% | [2] -23.1% | [3] 5.15% | [4] -15.7% | [5] -14.3% | [6] 1.95%

Cc1ccc(C(=O)O)c(C(=O)O)c1
inactive: [1] -11.2% | [2] -18.9% | [3] -18.4% | [4] -4.25% | [5] -17.1% | [6] 1.75%

CC(O)(c1cccc(OCc2ccccc2)c1)c1ccccn1 (stereo not given)
inactive: [1] 12.3% | [2] 0.05% | [3] 5.7% | [4] -11.4% | [5] -6.15% | [6] -7.8%

COC(=O)c1nnn(-c2ccc(Cl)cc2Cl)c1N
inactive: [1] -6.35% | [2] -18% | [3] -14.6% | [4] 6.3% | [5] -19.3% | [6] 14%

CC(=O)Nc1cc(N)cc(C(=O)O)c1
inactive: [1] 37% | [2] -0.9% | [3] 9.15% | [4] 9.75% | [5] -33.9% | [6] -7.5%
